Active and inactive are the calls of the source.
Assay: changes in parasitized red cell lysis, either direction – P. falciparum Indochina, OD700, 3 h, PSAC antagonist project, primary screen (AID 1156)
Settings: P. falciparum-infected erythrocytes, osmotic lysis, higher = more signal, called active from +8 up or from −8 down

z-score, inactive:
COC(=O)[C@@]1(Cc2ccc(F)cc2)[C@H]2c3cc(C(=O)N4CCCC4)n(CCc4c[nH]c5ccccc45)c3C[C@H]2CN1C(=O)c1ccccc1 0.805, COc1ccc(CCNC(=O)[C@@]2(c3ccc([N+](=O)[O-])cc3)CC(=O)N(C3CCCCC3)[C@@H]2c2ccc(CO)cc2)cc1 1.03, O=C(O)[C@@H]1[C@@H]2C(=O)N(c3ccccc3)C(=O)[C@@H]2C[C@@H]1Sc1ccccc1 0.0175, C=CC[C@@H](OC(=O)Nc1ccc(SC)cc1)c1ccc(O)c(F)c1 1.9, COCCOC(=O)N1C(=O)[C@@]2(c3cc(C#CC4=CCCCC4)ccc31)[C@H](C(=O)Nc1nc3ccccc3s1)[C@H]1C(=O)O[C@H](c3ccccc3)[C@H](c3ccccc3)N1[C@@H]2c1ccc(O)cc1 -0.0845, CC(C)C[C@@H]1NC(=O)[C@@H]2C[C@H](C(=O)NCCCCCCN)[C@H](c3cccc(OCCO)c3)N2C1=O 3.36, COCCOC(=O)N1C(=O)[C@@]2(c3cc(C#CCNC(N)=O)ccc31)[C@H](C(N)=O)[C@H]1C(=O)O[C@H](c3ccccc3)[C@H](c3ccccc3)N1[C@@H]2c1ccccc1OCCO 1.18

From PubChem BioAssay
